Measurements taken from the OligoGym collection.
Further: reference of the scale not given here.

The sequences below were run against LIMK2 (assay: pooled miR-30 sensor sort-seq; sequence = guide strand). Conditions: shRNA.
Work on TTGTCCAACTTGATGAGGCAGT yielded a sensor-assay potency score (higher = more potent) of -0.14.
TCGTTGACAGTCCTGTACCATA gave a sensor-assay potency score (higher = more potent) of -1.6.
TTTCTTTCGTCCACACACTTGA gave a sensor-assay potency score (higher = more potent) of 0.0479.
For TTCACTTGCACAGTGGTGGCGT, the sensor-assay potency score (higher = more potent) was 0.835.
TACAGCACACCAATGAACTTGA showed a sensor-assay potency score (higher = more potent) of -0.145.
TCGAGTAACAGATTCCTCCTGG gave a sensor-assay potency score (higher = more potent) of 1.05.

Each sequence was assayed against LIN54 in the same assay as above. Conditions: shRNA.
In the case of TTTCTTTAAAAGATAGTCCTTT, the sensor-assay potency score (higher = more potent) is reported as 0.288.
For TTATGTAACATTCTGTCTGCAG, the sensor-assay potency score (higher = more potent) was 0.565.
With TAAACATACTAGATTGAGGTGC the sensor-assay potency score (higher = more potent) was -0.0512.
Work on TACAACTATAGAGTCCTTGTAG yielded a sensor-assay potency score (higher = more potent) of 0.323.
In the case of TTAGTAAGTACTACACAGGAAG, the sensor-assay potency score (higher = more potent) is reported as -0.992.
TTTACAAGCAAAACATTCGTAA showed a sensor-assay potency score (higher = more potent) of -0.274.
TAGTCTTTTAAAATCATTGAAT was tested, and the sensor-assay potency score (higher = more potent) was -0.779.
For TTTTAAGACATCCTGATCGTTT, the sensor-assay potency score (higher = more potent) was -0.141.
With TACAATTTCAAACACAGTGATT the sensor-assay potency score (higher = more potent) was -0.963.
With TTGTCTGTCCTGTAACTGCTTT the sensor-assay potency score (higher = more potent) was -0.449.

What follows are sequences tested against LIN7C in the same assay as above. Conditions: shRNA.
Work on TTGCTCTACAAATATCTCTCTC yielded a sensor-assay potency score (higher = more potent) of -0.491.
Sequence TTCACTTTGAAGGACTCTTTGC has a sensor-assay potency score (higher = more potent) of -0.329.
Work on TAGCGTTCGCTCTCACTTCAGG yielded a sensor-assay potency score (higher = more potent) of -0.712.
For TAATATTGAATCCAAGGCCCTC, the sensor-assay potency score (higher = more potent) was -0.834.
TTTCTTCTAAGACTTTGGGTGT showed a sensor-assay potency score (higher = more potent) of -0.276.
Sequence TTTTGGTAGCTCAACAACTCGA has a sensor-assay potency score (higher = more potent) of -0.544.
Sequence TAACCTTTCCTTGTGCGGCTTT has a sensor-assay potency score (higher = more potent) of 0.0216.
With TCTATCAGCAATTCCACCTGGA the sensor-assay potency score (higher = more potent) was 1.09.
Sequence TTTTCTTACAATCATTGGCATT has a sensor-assay potency score (higher = more potent) of -1.46.
Work on TCTACAAATATCTCTCTCCAGC yielded a sensor-assay potency score (higher = more potent) of -1.02.

The sequences below were run against LINGO4 in the same assay as above. Conditions: shRNA.
TTTGACCCGACCTTTGCCCTTG showed a sensor-assay potency score (higher = more potent) of -0.241.
With ATATCCAGTTCTCTAAGCCTTA the sensor-assay potency score (higher = more potent) was -0.907.
For ATCTAGGAAGAGAACAATCTGG, the sensor-assay potency score (higher = more potent) was -0.599.
In the case of TTATCTGCCACATCCAGGAGGT, the sensor-assay potency score (higher = more potent) is reported as -0.12.
TGTGATGTTTGACCCGACCTTT showed a sensor-assay potency score (higher = more potent) of -0.94.
TCTAGGACCCTTACTCTCCCAG showed a sensor-assay potency score (higher = more potent) of -0.898.
Work on TGAGGTGGTACAGTGCTTGGAA yielded a sensor-assay potency score (higher = more potent) of 0.431.
TTCCACCTGGATGACTTCCAGC showed a sensor-assay potency score (higher = more potent) of -1.16.
Sequence TAGCTCCTGGAGCCGCACCAGG has a sensor-assay potency score (higher = more potent) of -1.44.
For TTGCCAGACAGCCTCAAGGTGA, the sensor-assay potency score (higher = more potent) was -1.39.
TTGAGAGCTGGTTGTAGCTGAG was tested, and the sensor-assay potency score (higher = more potent) was -0.0336.
For TAGCTGAGGTCCAATTCCTGGA, the sensor-assay potency score (higher = more potent) was -0.789.
